From PubChem BioAssay (NCI) come the findings set out here.

The structures appear in SMILES notation. The panel holds about 83,000 compounds, 20% with a hit somewhere; the sample as a whole holds those more often.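 Testing used 96-well plates and a 48-hour single-concentration exposure. Example: -40 means 40% of the starting cells died.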 Activity calls are given as the source filed them.

The subject of this assay is SK-MEL-28 melanoma. Put plainly: NCI-60 one-dose screen, 48 h (100 = growth as untreated, 0 = no growth, -100 = all killed). The note with it: 10 µM unless noted. How it is done:
Growth inhibition of the SK-MEL-28 human tumor cell line is measured as a screen for anti-cancer activity. Cells are grown in 96 well plates and exposed to the test compound for 48 hours. Compounds are tested at a single concentration, which is 10^-5 M for most compounds. The reported endpoint is percent growth (GI% or GIPRCNT), where numbers from 0 - 100% represent growth inhibition, and numbers from -100% - 0 represent cell death. For example, a value of 40 represents 60% growth inhibition. A value of 0 means no net growth occurred over the course of the experiment. A value of -40 indicates 40% of cells at the beginning of the experiment died by the end of the experiment. A value of -100 means all cells are dead at the end of the experiment.
NCI-60 Human Tumor Cell Lines Screen was performed using the standard one-dose NCI protocol, which is described in more detail at https://dtp.cancer.gov/discovery_development/nci-60/default.htm.
Compounds with GIPRCNT values below 10 were considered active. Activity score was based on GIPRCNT using the following formula: […]
Score is 0 for GIPRCNT values of 100 or above, 50 for GIPRCNT values of 0, and 100 for GIPRCNT values of -100.
Turning to `c1cc(-c2nc3ccc4[nH]ncc4c3c3c2CCCC3)[nH]n1`, the growth was 94.1% (inactive).

Turning to `O=c1[nH]c2ccccc2cc1CSc1ccccc1Nc1nccc(-c2ccc(Cl)cc2)n1`, the growth was 107% (inactive).

As for `C=CCn1c(SCC(=O)Nc2ccc(C(=O)/C=C/c3cccc([N+](=O)[O-])c3)cc2)nnc1-c1c[nH]c2ccccc12`, the growth is 95.4% (inactive).

Turning to `CC(C)(O)c1cncc(-c2ccc3ncnc(NCc4ccccc4)c3c2)c1`, the growth was 88% (inactive).

As to `N#Cc1c(Nc2ccccc2)nn2c(-c3ccc([N+](=O)[O-])cc3)ccnc12`, the growth is 100% (inactive).

With `C=CC(=O)N1CCC=C(c2cc3c(N[C@H](C)c4ccccc4)ncnc3[nH]2)C1`, the growth was 91.6% (inactive).

For the compound `COc1ccc(S(=O)(=O)NCCCNc2nccc(-c3cn(C(C)(C)C)nc3-c3ccc(Cl)c(OC)c3)n2)cc1`, the growth is 98.9% (inactive).

In the case of `Cc1occc1-c1nc2s/c(=C/c3ccc(-c4cc(C(F)(F)F)ccc4Cl)o3)c(=O)n2n1`, the growth is 112% (inactive).

Regarding `O=C1[C@H]2Cc3c([nH]c4ccccc34)[C@@H](c3ccc(Cl)cc3)N2C(=O)CN1C1CCN(Cc2ccccc2)CC1`, the growth was 67.8% (inactive).

Take `CCOc1cccc(-c2nc3sccn3c2-c2ccnc(S(C)(=O)=O)n2)c1`: the growth was 90.5% (inactive).

Turning to `NS(=O)(=O)c1ccc(Nc2nc(N/N=C/CCc3ccccc3)nc(Nc3ccccc3)n2)cc1`, the growth was 107% (inactive).

Turning to `Cc1ccc(-c2cc3nc(C(Cl)Cl)nc(C)n3n2)cc1`, the growth is 105% (inactive).

With `Cc1ccc(S(=O)(=O)N(CC[C@@H]2C[C@H]2c2cc3ccccc3o2)S(=O)(=O)c2ccc(C)cc2)cc1`, the growth is 93.5% (inactive).

Consider `NS(=O)(=O)c1ccc(Nc2nc(N/N=C/c3c[nH]c4ccccc34)nc(Nc3ccccc3)n2)cc1`, for which the growth is 45.9% (inactive).

`CNC(=O)c1cc(Oc2ccc3nc(NC(=O)c4cccc(OC(F)(F)F)c4)sc3c2)ccn1`: the growth is 85.3% (inactive).

Regarding `CCO/C=N/C1=C(C#N)C(c2ccc(OC)cc2)c2sc3c(CC)cccc3c2O1` (stereo not given), the growth is 67.2% (inactive).

On to `Cc1ccc(-n2cc(/C=N/NC(=O)c3nc(N)n[nH]3)c(-c3ccc(S(C)(=O)=O)cc3)n2)cc1`, for which the growth is 101% (inactive).

In the case of `CN1CCN(Cc2ccc(NC(=O)c3cncc(C#Cc4cnn5cccnc45)c3)cc2C(F)(F)F)CC1`, the growth is 12.1% (inactive).

On to `CNC(=O)c1cc(Oc2ccc3nc(NC(=O)c4ccc(N5CCOCC5)c(C(F)(F)F)c4)sc3c2)ccn1`, for which the growth is 86.1% (inactive).

`COc1cc(OC)cc(C(=O)Nc2cccc(C#Cc3cccc4[nH]nc(N)c34)c2)c1`: the growth was 50.3% (inactive).

For the compound `O=C(CSc1nc2ccccc2c(=O)n1-c1ccccc1)Nc1ccc(-c2nc3ccc([N+](=O)[O-])cc3[nH]2)cc1`, the growth is 82.6% (inactive).

For `C[C@H]1c2[nH]c3ccccc3c2C[C@H]2C(=O)N(CCCCCCC(=O)NO)CC(=O)N21`, the growth was 78.9% (inactive).

Take `COc1ccccc1C(=O)Nc1cccc2c1C(=O)C(=O)C=C2`: the growth is 108% (inactive).

Turning to `COc1ccc(OC)c(-c2nc(SCC(=O)c3ccc(Br)cc3)nc(Nc3ccc(S(N)(=O)=O)cc3)c2C#N)c1`, the growth is 57.7% (inactive).

Take `Cc1cc(-c2ccc(Cl)cc2)n(Cc2nnc(SCC(=O)Nc3ccc(S(N)(=O)=O)cc3)n2C2CCCCC2)n1`: the growth is 106% (inactive).

For `COc1ccc(NC(=O)Nc2ccc3c(ccn3C(=O)c3cccc(F)c3)c2)cc1`, the growth was 87.2% (inactive).

`CN1CCN(Cc2ccc(NC(=O)c3cncc(C#Cc4cnc5ccc(N6CCN(C)CC6)nn45)c3)cc2C(F)(F)F)CC1`: the growth was 82% (inactive).

On to `CCO/C=N/C1=C(C#N)C(c2ccc(Cl)cc2)c2sc3c(C)cccc3c2O1` (stereo not given), for which the growth was 60.5% (inactive).

As to `ClC(Cl)c1nc(-c2ccco2)n2nc(-c3ccccc3)cc2n1`, the growth was 12.4% (inactive).

For the compound `O=C1CCCc2nc(Nc3ccc(S(=O)(=O)Nc4ccc([N+](=O)[O-])cc4)cc3)ncc21`, the growth is 106% (inactive).

As for `CNC(=O)c1c(NC(=O)c2cccc(C(F)(F)F)c2F)sc2c1CCC(=O)C2`, the growth is 47.8% (inactive).

As to `O=S(=O)(NCCCNc1nccc(-c2[nH]c(-c3ccccc3)nc2-c2ccc(Cl)c(O)c2)n1)c1cccc(F)c1`, the growth is 25.3% (inactive).

In the case of `O=[N+]([O-])c1cc(/C=N/Nc2nc(N/N=C/c3ccc(Cl)c([N+](=O)[O-])c3)nc(N3CCCCC3)n2)ccc1Cl`, the growth was 62.2% (inactive).

Turning to `Cc1cc(C)cc(C(=O)Nc2cccc(C#Cc3cccc4[nH]nc(N)c34)c2)c1`, the growth is 72% (inactive).

Take `NC(N)=Nc1ccc(Nc2cccc(Nc3ccc(Cl)c(C(F)(F)F)c3)c2)cn1`: the growth was 40.3% (inactive).

With `CCn1c2ccccc2c2cc(-n3nncc3-c3ccccc3)ccc21`, the growth is 66.4% (inactive).

Take `COc1cc(OC)c(/C=C/S(=O)(=O)Cc2ccc(OC)c(NCC(=O)NO)c2)c(OC)c1`: the growth is 56.8% (inactive).

Regarding `CN(Cc1ccccc1)S(=O)(=O)/N=C1\NC(=O)NC1=C(Cl)Cl`, the growth is 11.2% (inactive).

For the compound `NC(N)=Nc1ccc(Oc2ccc(Nc3ccc(Cl)c(C(F)(F)F)c3)cc2)cc1`, the growth was 56.6% (inactive).

Consider `COc1ccc(NC(=O)CSc2nnc(-c3ccc4nc(-c5ccc(OC)c(OC)c5)[nH]c4c3)o2)cc1OC`, for which the growth is 97% (inactive).
